Source: PubChem (National Center for Advancing Translational Sciences (NCATS))
This is a sample that favours compounds with a hit; in the whole collection about 1.5% have one here.
BLM helicase inh = blocks DNA unwinding by human BLM helicase; recombinant BLM DNA unwinding, fluorescence dequenching; P54132; 350,000 tested, 0.2% active; Potency, µM (titrated, usually from 56.1 µM), inactives show at the top dose activity change, negative = inhibition, actives largely listed as inhibitors;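 also: potency is read from the fitted curve at half-maximal effect; plate controls were vehicle for no effect and no enzyme for full effect; nearly all actives have a fitted effect of over 35% in size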
Target sequence (P54132 whole entry, looked up): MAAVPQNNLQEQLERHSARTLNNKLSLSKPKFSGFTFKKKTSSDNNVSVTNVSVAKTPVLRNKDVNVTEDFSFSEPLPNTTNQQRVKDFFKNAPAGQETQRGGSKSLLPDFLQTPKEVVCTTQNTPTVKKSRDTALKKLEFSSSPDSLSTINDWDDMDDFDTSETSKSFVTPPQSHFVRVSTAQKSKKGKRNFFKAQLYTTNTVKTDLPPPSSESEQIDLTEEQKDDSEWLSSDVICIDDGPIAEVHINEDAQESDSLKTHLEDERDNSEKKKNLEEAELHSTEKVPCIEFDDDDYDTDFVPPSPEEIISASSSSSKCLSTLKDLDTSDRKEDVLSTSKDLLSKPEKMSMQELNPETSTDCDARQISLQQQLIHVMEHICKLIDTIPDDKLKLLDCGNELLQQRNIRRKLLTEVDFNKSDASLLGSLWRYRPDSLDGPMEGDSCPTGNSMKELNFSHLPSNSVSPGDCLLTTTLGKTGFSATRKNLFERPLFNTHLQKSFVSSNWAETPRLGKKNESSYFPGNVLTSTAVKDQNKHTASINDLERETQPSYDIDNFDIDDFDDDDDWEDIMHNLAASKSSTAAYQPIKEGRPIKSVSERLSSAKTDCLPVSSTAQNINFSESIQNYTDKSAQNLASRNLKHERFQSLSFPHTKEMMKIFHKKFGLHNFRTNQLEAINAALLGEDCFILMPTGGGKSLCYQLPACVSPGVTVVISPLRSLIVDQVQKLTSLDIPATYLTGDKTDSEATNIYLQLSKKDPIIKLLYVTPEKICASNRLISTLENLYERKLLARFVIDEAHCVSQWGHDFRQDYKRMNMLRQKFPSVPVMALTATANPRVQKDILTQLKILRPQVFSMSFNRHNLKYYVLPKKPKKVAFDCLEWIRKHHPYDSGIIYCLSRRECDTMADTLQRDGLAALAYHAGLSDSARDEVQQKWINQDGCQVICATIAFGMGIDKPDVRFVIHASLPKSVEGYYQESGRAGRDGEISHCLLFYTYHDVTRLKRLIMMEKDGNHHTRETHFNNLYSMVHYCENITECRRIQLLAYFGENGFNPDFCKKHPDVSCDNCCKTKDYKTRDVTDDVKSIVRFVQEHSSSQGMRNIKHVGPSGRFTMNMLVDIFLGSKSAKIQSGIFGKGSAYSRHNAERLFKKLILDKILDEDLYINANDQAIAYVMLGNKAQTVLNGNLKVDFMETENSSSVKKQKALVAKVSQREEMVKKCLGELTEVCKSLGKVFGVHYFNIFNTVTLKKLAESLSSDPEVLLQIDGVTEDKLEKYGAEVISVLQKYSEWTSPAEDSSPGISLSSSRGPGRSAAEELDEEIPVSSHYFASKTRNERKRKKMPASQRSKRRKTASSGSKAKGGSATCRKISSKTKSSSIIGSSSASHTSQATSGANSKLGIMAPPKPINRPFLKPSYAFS
PI5P4Ka inh = PI5P4K alpha (human) kinase inhibition; P48426; PI5P4Kalpha enzyme, ADP-Glo luminescence, 60 min; hits give low values; max response, %; 330,000 tested, 1.2% active; AID 652105; active = max response of -50% or lower; inconclusive = between -30% and -50%; inactive = -30% or higher; also: value at the top dose of about 77 µM
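Reactions run in 0.038 M HEPES pH 7.4, 0.28 mM EGTA, 0.1% CHAPS and 5% DMSO, with PI5P4Kalpha, substrate, compound and 5 microM ATP final, one hour at room temperature. Readout is ADP-Glo luminescence.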
FEN1 inh = human FEN1 inhibition; P39748; Recombinant FEN1 flap cleavage, fluorescence, 15 min; 390,000 tested, 0.35% active; Potency, µM (series often up to 114 µM), for the others: top-dose activity change, negative = inhibition, actives largely listed as inhibitors; also: potency is read from the fitted curve at half-maximal effect; nearly all actives have a fitted effect of over 65% in size
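Compounds are tested as a concentration series against 10 nM FEN1; after a 15 min room-temperature preincubation, 50 nM substrate starts cleavage, with plate reads at 0 and 15 min. Normalized responses are fitted by a Hill equation.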
APEX1 inh = blocks human APE1 abasic DNA cleavage; P27695; recombinant APE1, TAMRA/BHQ-2 abasic DNA cleavage fluorescence; Potency, µM (series often up to 65.8 µM), without a hit: at the highest dose activity change, negative = inhibition, usual class: inhibitors; 350,000 tested, 0.35% active;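 also: potency is read from the fitted curve at half-maximal effect; plate controls were vehicle for no effect and reference inhibitor for full effect; nearly all actives have a fitted effect of over 55% in size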
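Incision of a quenched TAMRA/BHQ-2 THF abasic-site duplex (50 nM) by 0.75 nM APE1, after 15 min compound preincubation, measured as fluorescence increase over three 60 s reads. Values normalized to buffer, DMSO and NSC13755 control wells.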
KAT2A inh = GCN5L2 (KAT2A) acetyltransferase inhibition; AID 504327; 390,000 tested, 0.21% active; GCN5L2 HAT assay, ThioGlo1 CoA-SH fluorescence; Potency, µM (series often up to 58.9 µM), inactives show at the top dose activity change, negative = inhibition, usual class: inhibitors; also: potency is read from the fitted curve at half-maximal effect
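qHTS, 1536-well. 20nM enzyme, pH 7.5 HEPES/EDTA/Tween-20 buffer; 15 min compound preinc., RT. Start: 75uM H3(1-25), 70uM AcCoA, 50uM ThioGlo1. Read Ex340/Em540 at t=0 (autofluorescence flag) and t=20 min.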
RECQ1 inh = inhibitors of human RECQ1 DNA helicase | P46063 | RECQ1 DNA unwinding, red fluorescence kinetic read | Potency, µM (highest dose often 57.3 µM), for the others: at the highest dose activity, negative = inhibition, most hits filed as inhibitors | 240,000 tested, 0.54% active | AID 2549;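 also: potency is read from the fitted curve at half-maximal effect; plate controls were vehicle for no effect and no enzyme for full effect; nearly all actives have a fitted effect of over 30% in size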
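RECQ1T1 50 nM; forked duplex (20 bp + 30-nt ss tails) 200 nM, ATP 2 mM final; pH 8.0, 2 mM MgCl2, 2.5 ug/ml poly(dI-dC); 15 min compound preincubation; discontinuous kinetic read over 2 h at RT.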
The depositor's hits bear a star; i = inactive; ? = inconclusive; / = no result given; [ ] = remark or other dose. Unless noted, calls follow the shape of the dose curve; as a rule, active = well fitted curve in the direction sought with a large enough effect; inconclusive = small, poorly fitted or top-dose-only effect, or another doubt; inactive = no such curve, though single readings can be large; an effect the other way counts as inactive or inconclusive. Unless noted, % is scaled to controls: 0 for no effect and ±100 for the full control effect.

SMILES	BLM helicase inh	PI5P4Ka inh	FEN1 inh	APEX1 inh	KAT2A inh	RECQ1 inh
C=CCN1c2ccccc2[C@]23C[C@@H](C(=O)OC)N(S(=O)(=O)c4ccc(C)cc4)C2=NC(C(=O)OC)=C(C(=O)OC)[C@H]13	-2.7%[12.4 µM]	/	/	0.4%[12.4 µM]	/	-5.8%[11.5 µM]
C/C(=C\C=C(C#N)C#N)c1cc(C#N)c(N)o1	?	?	56.2µM*	?	-5.0%	14.1µM*
O=C(O)CN1C(=O)/C(=C\c2cn(-c3ccccc3)nc2-c2ccccc2)SC1=S	-2.5%	?	?	15.0%	-12.2%	/
CCc1ccccc1O	/	/	/	-2.1%	/	-9.3%
O=C(C[n+]1ccccc1)c1ccc(I)cc1	/	/	11.8%	/	/	/
CSCC[C@H](NC(=O)c1ccc(NC[C@@H](N)CS)cc1-c1ccccc1)C(=O)O	1.9%	/	/	-2.9%	-28.4%	-7.7%
N#Cc1ccc(/C=C2\CCCCn3c2nc2cc(C(=O)O)ccc2c3=O)cc1	-7.3%	-52.8*	-1.0%	26.7%	-2.6%	/
COc1cccc(CNCCO)c1OCc1ccc(Cl)cc1	1.3%	-3.2	5.1%	7.3%	-5.8%	-8.5%
CC1(C)S[C@@H]2C(C(=O)O)NC(=O)N2C1C(=O)O (stereo partly drawn)	/	/	-9.9%	/	/	/
COc1ccc(C(=O)OCC(=O)Nc2ncc([N+](=O)[O-])s2)cc1OC	/	-77.4*	35.5µM*	?	?	/
O=C(NC(Cc1ccccc1)C(=O)O)/C(=C\c1cccc([N+](=O)[O-])c1)NC(=O)c1ccco1 (stereo not drawn)	-1.4%	-0.4	-2.4%	37.6%	?	/
CC[N+](CC)(CC)c1ccc(/C=C/c2ccc3ccccc3n2)cc1	/	/	39.8µM*	/	/	/
N#Cc1c(SCc2c(Cl)cccc2Cl)nc(N)[nH]c1=S	/	-65.2*	9.3%	-5.7%	-16.5%	/
Cc1ccc2c(c1)c(CC(NC(=O)c1ccccc1Oc1ccccc1)C(=O)O)cn2C(=O)OCc1ccccc1 (stereo not drawn)	-18.3%	/	/	-6.5%	10µM*	?
Cc1ccc(-c2csc3n[nH]c(=S)n23)cc1	-0.7%	-95.1*	?	-0.8%	25.1µM*	-9.8%
O=c1cc(-c2nn[nH]n2)[nH]c(=O)[nH]1	/	-70.2*	-5.7%	/	/	/
COc1cc(C(c2sc3nc(C)nn3c2O)N2CCC3(CC2)OCCO3)cc(OC)c1OC (stereo not drawn)	3.2%	-50.2*	7.7%	0.2%	-7.8%	-13.4%
COc1cc(SSc2cc(OC)cc([N+](=O)[O-])c2N)c(N)c([N+](=O)[O-])c1	0.4%	-93.5*	?	-0.6%	15.8µM*	-4.6%
COc1ccc(CN(Cc2ccccc2)C(=O)c2ccco2)cc1COc1ccc(NC(C)=O)cc1	/	/	-2.8%	/	/	/
Cc1cc(/C=C2\SC(=S)NC2=O)c(C)n1-c1ccc(O)cc1	-2.8%	-83.1*	-3.1%	-9.9%	-9.2%	?
C=CCN=c1scc(-c2ccco2)n1/N=C/c1ccc(O)c(O)c1O	-26.8%	-72.9*	?	?	-25.0%	-10.3%
Nc1ccc(/C=C/c2ccnc3ccccc23)cc1[N+](=O)[O-]	/	/	5.8%	/	/	/
CN(C)C(=O)COC(=O)c1ccccc1OCC(=O)Nc1ccc(Br)cc1	/	/	-2.4%	/	/	/
COc1ccc(CNCCS(=O)(=O)NN2CCOCC2)cc1	/	-63.2*	-11.2%	-12.8%	-16.6%	/
O=S(=O)(/N=C(/Sc1ccccc1)c1ccccc1)c1ccc(Cl)cc1	/	/	-10.2%	/	/	/
COc1cc(N(C)C)c(OC)cc1/C=C/c1ccnc2ccccc12	/	/	-2.5%	/	/	/
